Measured values as given in PubChem BioAssay (EPA / NIEHS).
“And” between values parts separate entries of the source, which are not always exact repeats. Equal entries are not always repeated. The source made the active and inactive calls. The calls were made as follows: active = hit-call score of the fitted dose curve at least 0.9, where 1 is the maximum; inactive = score below 0.9.

assay: BSK_3C_VCAM1: BioMAP Diversity Plus: 3C Assay for Vascular cell adhesion molecule 1 (VCAM1) Biomarker Activity (AID 2282999); details: BioMAP 3C HUVEC, VCAM1 ELISA, cytokine-stimulated; actives raise or lower the signal
Method: BSK_3C is a cell-based, multiplexed-readout assay that uses umbilical vein endothelium, a human vascular primary cell, with measurements taken at 24 hours after chemical dosing in a 96-well plate.BSK_3C_VCAM1 is an assay component measured in the BSK_3C assay. It measures VCAM-1 antibody related to regulation of gene expression using ELISA technology.Data from the assay component BSK_3C_VCAM1 was analyzed into 1 assay endpoint. This assay endpoint, BSK_3C_VCAM1, was analyzed with bidirectional fitting relative to DMSO as the negative control and baseline of activity. Using a type of binding reporter, gain or loss-of-signal activity can be used to understand changes in the signaling as they relate to the gene VCAM1. Furthermore, this assay endpoint can be referred to as a primary readout, because this assay has produced multiple assay endpoints where this one serves a signaling function. To generalize the intended target to other relatable targets, this assay endpoint is annotated to the cell adhesion molecules intended target family, where the subfamily is Immunoglobulin CAM.
The levels of cell surface (or secreted, indicated by the prefix "s") biomarker endpoints were measured by ELISA. Overt cytotoxicity to cells in confluent adherent cultures (all systems other than the BT system) was assessed by measuring total protein levels using sulforhodamine B (SRB) staining in parallel cultures at the time of biomarker measurements, indicated as SRB endpoints. For proliferation assays for adherent cell types, individual cell types are cultured at sub-confluence and relative cell numbers quantified by SRB staining at time points optimized for each system (48 h: 3C and CASM3C systems; 72 h: BT and HDF3CGF systems; 96 h: SAg system). SRB was performed by staining cells with 0.1% SRB after fixation with 10% TCA and reading wells at 560 nm.Viability and proliferation of PBMC (T cells) was quantified by Alamar Blue reduction for the SAg and BT systems. For PBMC viability (referred to as PBMC Cytotoxicity within the assay endpoint names), cells were plated (75,000/well in a 96-well plate) and then chemical samples added for 1 h before addition of activators, SEB and TSST-1 (20 ng/mL final concentration each). Cells were incubated for 90 h. Then, Alamar Blue (20 uL/well) (Invitrogen, Cat DAL1100) was added for 6 h, and the plates were read with a fluorescence microplate reader at 546/580 nm (excitation/emission). For PBMC proliferation, cells were plated and activated as above but incubated for only 16 h prior to addition of Alamar Blue. Plates were read after 6 h.

| SMILES | outcome | AC50 |
| --- | --- | --- |
| COc1ccccc1Oc1c(NS(=O)(=O)c2ccc(C(C)(C)C)cc2)nc(-c2ncccn2)nc1OCCO | inactive | – |
| CCC[Si](OC(C)=O)(OC(C)=O)OC(C)=O | inactive | – |
| COc1ccc(C(=O)c2ccccc2O)c(O)c1 | inactive | – |
| C1CN(CCOCCN2CCOCC2)CCO1 | inactive | – |
| Oc1cccc2ccccc12 | inactive | – |
| CCCCCCC(O)CCCCCCCCCCC(=O)OC (configuration not stated) | inactive | – |
| Cc1cc(-n2nc3ccc(Cl)cc3n2)c(O)c(C(C)(C)C)c1 | inactive | – |
| CCCCCCCCCCCCCCCCCC[N+](C)(C)C | – | 6.29 µM (active) |
| CC[N+](CC)(CC(=O)Nc1c(C)cccc1C)Cc1ccccc1 | inactive | – |
| CN(C)c1ccc(C(c2ccccc2)c2ccc(N(C)C)cc2)cc1 | – | 20 µM (active) |
| OC(C(F)(F)F)(C(F)(F)F)C(O)(C(F)(F)F)C(F)(F)F | – | 38.6 µM (active) and 42.1 µM (active) |
| CCCCCCCCCCC1CO1 (configuration not stated) | – | 34.8 µM (active) |
| O=C(C(=O)c1ccccc1)c1ccccc1 | inactive | – |
| CCCCCCCCCC/C=C/C1CC(=O)OC1=O (configuration not stated) | inactive | – |
| CC(C)C1OCCN1CCOC(=O)NCCCCCCNC(=O)OCCN1CCOC1C(C)C (configuration not stated) | inactive | – |
| CC(C)CC(=O)CC(C)CC(C)C (configuration not stated) | – | 35.1 µM (active) |
| CCCCC(CC)COC(=O)C=Cc1ccc(OC)cc1 (configuration not stated) | inactive | – |
| CN(C)Cc1cc(C(C)(C)C)c(O)c(C(C)(C)C)c1 | inactive | – |
| Cc1c(C(N)=O)cc([N+](=O)[O-])cc1[N+](=O)[O-] | inactive | – |
| CN(C)CCC(c1ccc(Cl)cc1)c1ccccn1 (configuration not stated) | inactive | – |
| Sc1nc2ccccc2s1 | inactive | – |
| CCC(C)=NO | inactive | – |
| CC[N+](CC)(CC(=O)Nc1c(C)cccc1C)Cc1ccccc1 (tested in a mixture with another compound) | inactive | – |
| O=[N+]([O-])c1cc(S(=O)(=O)Nc2ccccc2)ccc1Nc1ccccc1 | inactive | – |
| COC(=O)/C=C\C(=O)OC | inactive | – |
| COc1cc(CNC(=O)CCCC/C=C/C(C)C)ccc1O | inactive | – |
| Cc1cccnc1 | inactive | – |
